Screens: PubChem BioAssay, several laboratories
CYP2C9 act: activators of human CYP2C9; recombinant CYP2C9, luciferin-H conversion, luminescence; hits give high values; factor 1 = untreated enzyme, 0 = blocked; activation factor at 5 µM; P11712; 96,000 compounds, 1.4% hits;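 active means activation factor of 2 or more for CYP2C9 at a 5 µM dose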;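 further: 0 = sulfaphenazole-blocked wells and 1 = vehicle-only wells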
Target sequence (P11712 whole entry, looked up): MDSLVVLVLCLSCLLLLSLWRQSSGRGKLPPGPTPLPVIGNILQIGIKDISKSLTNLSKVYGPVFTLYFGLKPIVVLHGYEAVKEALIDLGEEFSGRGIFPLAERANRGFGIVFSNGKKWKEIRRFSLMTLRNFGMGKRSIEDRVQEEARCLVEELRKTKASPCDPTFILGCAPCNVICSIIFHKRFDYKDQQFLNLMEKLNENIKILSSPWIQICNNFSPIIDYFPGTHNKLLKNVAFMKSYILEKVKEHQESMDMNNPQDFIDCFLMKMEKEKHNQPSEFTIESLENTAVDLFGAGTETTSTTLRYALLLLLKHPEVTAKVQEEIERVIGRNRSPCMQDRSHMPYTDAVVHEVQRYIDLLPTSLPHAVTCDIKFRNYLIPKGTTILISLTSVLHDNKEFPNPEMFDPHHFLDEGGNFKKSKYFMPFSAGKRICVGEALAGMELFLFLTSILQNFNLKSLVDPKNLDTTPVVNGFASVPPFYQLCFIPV
CYP2C19 inh: human CYP2C19 inhibition | 96,000 compounds, 21% hits | CYP2C19 Supersomes, luciferin-H EGE luminescence, 30 min | inhibition, % at 5 µM | AID 778;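 active means CYP2C19 inhibition above a set limit at 5 µM in the primary screen, cut at about 50% in these data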;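 further: plate controls were negative control wells for no effect and 2.5 mM tranylcypromine positive control for full effect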
Measles CPE: protection of cells from measles virus. Measles virus-infected cells, CPE protection, absorbance. protection (pct of control), % at 4 µM. 140,000 compounds, 1.5% hits; in the data active means protection mostly above about 24%, no sharp cut-off; inactive means mostly below about 26%
CYP2C9 inh: inhibitors of human CYP2C9. CYP2C9 Supersomes, luciferin-H conversion, luminescence. inhibition, % at 5 µM. 96,000 compounds, 20% hits. AID 777;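 active means blocking of liver enzyme CYP2C9 beyond about 50% at 5 µM, limit read from the data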
CYP2C19 activ: activators of human cytochrome P450 2C19; P33261; recombinant CYP2C19, luciferin-H EGE luminescence; hits give high values; 0 = fully inhibited enzyme, 1 = untreated enzyme; activation factor at 5 µM; 96,000 tested, under 10 active;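 active means activation factor of at least 2 at 5 µM in the primary screen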;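 further: 0 = wells with 2.5 mM tranylcypromine and 1 = vehicle-only wells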
* marks the source's active call; other numbers are inactive results; nt = no result shown. Most compounds without a hit are left out; they make up all but 22% or so of the library.

SMILES	CYP2C9 act	CYP2C19 inh	Measles CPE	CYP2C9 inh	CYP2C19 activ
Cc1ccc(C(=O)COC(=O)C2C3C=CC(C3)C2C(=O)OCC(=O)c2ccc(C)c(C)c2)cc1C (stereo not drawn)	0.5	28.8	4.9	50.9*	0.7
Cn1cc(S(=O)(=O)N2CCN(C(=O)c3ccco3)CC2)c(=O)n(C)c1=O	1.2	-14.7	10.2	-21.6	1.1
O=C(CC(c1ccccc1)c1ccccc1O)NCCN1CCOCC1 (stereo not drawn)	0.5	54.3*	49.9	45.7	0.5
C/C(Cn1nnc([N+](=O)[O-])n1)=N\NC(=O)c1ccccc1Cl	1.1	8.9	49.8*	-9.6	0.9
N#Cc1cc(-c2ccccc2)cn(Cc2c(Cl)cccc2Cl)c1=O	1.1	-12.6	53.5*	-14.7	1.1
O=C(C1Cc2ccccc2CN1S(=O)(=O)c1cccs1)N1CCCCC1 (stereo not drawn)	0.9	25.9	1.9	8.5	0.7
Cc1ccc(OCC(=O)N/N=C/c2c[nH]c3ccccc23)c([N+](=O)[O-])c1	nt	nt	21.3	nt	nt
CCOC(=O)c1c(CN2CCCCC2)n(C)c2cc(Br)c(OC)cc12	0.7	11.9	6.2	34.4	0.9
O=C(Nc1cccc(Cl)c1)c1ccc2c(=O)n3c(nc2c1)CCCCC3	0.4	25.5	0.2	62.9*	0.7
CCn1c(=O)c(C(=O)Nc2nc3ccccc3[nH]2)c(O)c2ccccc21	0.9	-1.3	11.3	6.3	1
Cc1cc(C(=O)NC2=NCCS2)cs1	nt	nt	4.8	nt	nt
CC(=O)Oc1ccc(C(=O)Cc2ccc3ccccc3n2)c(O)c1C	nt	nt	29.8	nt	nt
Cc1cc2c(cc1C)CSC(c1ccccc1OC(=O)C(C)C)SC2	1	-0.7	23.2	4.9	1
Cc1ccc(CNC(=O)CN2C(=O)COc3ccc(C)cc32)cc1	1.1	68.7*	3.3	-11.8	0.3
Cn1c(N)c(C(=O)COC(=O)CNS(=O)(=O)c2ccc(Cl)c(Cl)c2)c(=O)n(C)c1=O	nt	nt	7.2	nt	nt
Cc1ccc(N2CC(C(=O)OCc3ccccc3)CC2=O)cc1 (stereo not drawn)	0.9	29.6	7.3	8.6	0.7
Cc1cc(C)n(C(=O)CNC(=O)CCc2ccccc2)n1	1.9	8.7	6.1	-86.7	0.9
COc1ccc(CCNc2nnc(Sc3nnnn3-c3ccccc3)s2)cc1OC	0.9	73.3*	8.0	7.9	0.3
Cc1ncsc1CCSc1nc2ccccc2c(=O)n1C	0.3	76.9*	11.1	68.5*	0.2
CCc1nccn1S(=O)(=O)c1ccc(C)c(C)c1	1.2	8.3	17.1	-16.4	0.9
O=C(c1cccc(Cl)c1)N1CCN(C2CCCCCC2)CC1	0.9	19.0	3.4	8.9	0.8
COC(=O)c1sc(N2C(=O)C(O)=C(C(=O)c3ccc(C)o3)C2c2ccc(F)cc2)nc1C (stereo not drawn)	0.2	25.2	11.0	80.1*	0.7
Cc1cc(C)c2nc(SCC(=O)Nc3ccc(S(=O)(=O)N4CCCC4)cc3)c(C)cc2c1	0.1	37.9	7.4	88.0*	0.6
O=S(=O)(Cc1ccc(Cl)cc1)N1CCN(Cc2ccccc2)CC1	0.9	30.1	14.9	11.5	0.7
CCOC(=O)CC1=C(C(=O)OCC)C(c2ccc(C)o2)C(C#N)=C(N)O1 (stereo not drawn)	0.7	94.3*	9.6	30.7	0.1
SMILES	CYP2C9 act	CYP2C19 inh	Measles CPE	CYP2C9 inh	CYP2C19 activ
CCOC(=O)c1c(NC(=O)CSC2=NN3CCCC(=O)N=C3S2)sc2c1CCCCC2	nt	nt	6.5	nt	nt
O=C(c1cccs1)N1CCCc2ccccc21	0.6	63.6*	27.0	37.1	0.4
Cc1cc(=O)n2[nH]c(-c3ccc(Cl)cc3)cc2n1	0.8	75.3*	5.1	23.1	0.2
COc1ccc(Cc2nnc(NC(=O)c3c(-c4ccccc4)noc3C)s2)cc1OC	0.5	8.7	2.9	53.7*	0.9
Cc1cc(C)c(C)c(OCC(=O)N2CCOCC2)c1	1.8	67.0*	4.3	-80.2	0.3
CC1(C)OC(=O)N(Cc2ccco2)C1(C)O (stereo not drawn)	1.1	0.0	2.0	-5.7	1
CC1CCc2c(sc(NC(=O)CN3CCN(C(=O)c4ccco4)CC3)c2C#N)C1 (stereo not drawn)	0.9	9.8	27.1	6.5	0.9
O=C(Cc1ccc(Br)cc1)N1CCN(c2ccccc2)CC1	0.1	98.7*	8.0	88.0*	0
COc1ccc(-c2csc(C3=C(O)CN(Cc4ccc(Cl)cc4)C3=N)n2)cc1OC	0.1	42.9	0.5	89.4*	0.6
CCOC(=O)c1c(NC(=O)CSc2nnc(-c3cccnc3)o2)sc(C(C)=O)c1C	0.3	14.0	9.4	65.4*	0.9
Cc1cccc(NC(=O)CN(C)S(=O)(=O)c2cccc3nsnc23)c1C	1.4	60.0*	18.7	-38.0	0.4
CC(Sc1nnc(-c2cccnc2)n1-c1ccccc1F)C(=O)N1CCCc2ccccc21 (stereo not drawn)	nt	nt	30.7	nt	nt
COCCN(C(=S)Nc1c(C)cc(C)cc1C)C(C)c1cccnc1 (stereo not drawn)	nt	nt	2.0	nt	nt
O=C(O)CC1C(=O)NCCN1Cc1ccc(F)c(F)c1 (stereo not drawn)	nt	nt	4.5	nt	nt
Cn1ncc(Cl)c(Oc2ccc(C(C)(C)C)cc2)c1=O	nt	nt	26.8	nt	nt
Cc1ccc(C2CC(=O)Nc3cc4c(cc32)OCO4)o1 (stereo not drawn)	0.7	84.0*	6.2	26.5	0.2
COCCN1C(=O)C(CC(=O)Nc2ccc(C(=O)O)cc2)SC1=Nc1ccccc1 (stereo not drawn)	1	-13.6	3.0	2.9	1.1
CCC(CC)C(=O)Nc1c(C)n(C)n(-c2ccccc2)c1=O	0.5	2.7	47.9*	51.2*	1
COc1ccc(CNC(=O)C(C#N)c2nc3ccccc3nc2N2CCN(C)CC2)cc1 (stereo not drawn)	0.5	58.5*	6.2	46.3	0.4
C=CCn1c(SCC(=O)O)nnc1-c1ccc(C(C)(C)C)cc1	1	-6.0	7.7	-4.9	1.1
CC(=O)NCCCc1c[nH]c2ccc(Cl)cc12	0.5	80.5*	11.9	47.4	0.2
C[N+]1(C)CC2([N+](=O)[O-])CC=C(Oc3ccccc3)C([N+](=O)[O-])(C2)C1 (stereo not drawn)	nt	nt	19.3	nt	nt
Cc1ccc2c(c1)N(CC(=O)NCc1cccs1)C(=O)CO2	1.2	68.4*	21.8	-18.3	0.3
CC(C)NC(=O)CCCOc1ccc(Cl)cc1Cl	0.8	59.3*	10.8	24.7	0.4
O=C1CCCC2=C1C(c1ccc(OS(=O)(=O)c3ccc(Cl)cc3)cc1)C1=C(CCCC1=O)O2	1.2	-10.5	13.6	-17.4	1.1
SMILES	CYP2C9 act	CYP2C19 inh	Measles CPE	CYP2C9 inh	CYP2C19 activ
CCCCNC(=O)CCn1nc(-c2ccccc2)ccc1=O	1.1	-5.6	49.5*	-6.6	1.1
Cc1cc(C)cc(OCC(O)CN2C(=O)NC(C)(C)C2=O)c1 (stereo not drawn)	0.6	72.2*	9.0	44.0	0.3
Cc1ccc(NC(=O)CN2C(=O)S/C(=C\c3cccn3-c3cccc(C(=O)O)c3)C2=O)c(C)c1	0.6	11.1	30.5	41.8	0.9
CCOc1ccc(N(CC(=O)NCc2cccc(OC)c2)S(=O)(=O)c2c(C)noc2C)cc1	0.8	59.6*	18.1	20.7	0.4
O=C(C1CCN(c2nnc(-n3cccc3)s2)CC1)N1CCN(Cc2ccc3c(c2)OCO3)CC1	1	24.7	11.1	1.5	0.8
COc1cc(OC)c2nc(C)c3c(c2c1)N(c1ccc(O)cc1)CC3	1	27.4	3.0	0.5	0.7
